Assay results: PubChem BioAssay (NCI)
About 83,000 compounds went through this panel and 20% of them were active in at least one assay; those are over-represented in the sample as a whole.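 Assay: single dose, 48 h. Readout: percent growth (0 = no net growth; negative = cell death). Active: <10.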

Columns and labels:
Experiment in all cases: NCI-60 one-dose screen, 48 h (100 = growth as untreated, 0 = no growth, -100 = all killed)
Conditions in all cases: 10 µM unless noted
NCI-H23 lung = test system: NCI-H23 lung
NCI-H226 lung = test system: NCI-H226 lung
NCI-H322M lung = test system: NCI-H322M lung
HOP-62 NSCLC = test system: HOP-62 NSCLC
NCI-H460 lung = test system: NCI-H460 lung
HOP-92 NSCLC = test system: HOP-92 NSCLC
NCI-H522 lung = test system: NCI-H522 lung
A549/ATCC NSCLC = test system: A549/ATCC NSCLC
786-0 renal = test system: 786-0 renal
COLO 205 colon = test system: COLO 205 colon
K-562 leukemia = test system: K-562 leukemia
MALME-3M melanoma = test system: MALME-3M melanoma
MDA-MB-231 breast = test system: MDA-MB-231 breast
RXF 393 renal = test system: RXF 393 renal
SF-268 CNS = test system: SF-268 CNS
SF-295 CNS = test system: SF-295 CNS
SF-539 CNS = test system: SF-539 CNS
UACC-257 melanoma = test system: UACC-257 melanoma
M14 melanoma = test system: M14 melanoma
DU-145 prostate = test system: DU-145 prostate

Measured: growth

CC(=O)C1C(=O)C(=O)N(c2ccc(Cl)c(Cl)c2)C1=O (configuration not stated)
inactive: NCI-H23 lung 90.3% | NCI-H226 lung 106% | NCI-H322M lung 108% | HOP-62 NSCLC 89.3% | NCI-H460 lung 109% | HOP-92 NSCLC 116% | NCI-H522 lung 103% | A549/ATCC NSCLC 113% | 786-0 renal 102% | COLO 205 colon 103% | K-562 leukemia 108% | MALME-3M melanoma 92.4% | MDA-MB-231 breast 101% | RXF 393 renal 110% | SF-268 CNS 99.8% | SF-295 CNS 96.7% | SF-539 CNS 99.5% | UACC-257 melanoma 109% | M14 melanoma 93.7%

N#C/C(=C\c1ccc(C#N)cc1)C(=O)c1ccccc1
inactive: NCI-H23 lung 86.8% | NCI-H226 lung 95.5% | NCI-H322M lung 97.4% | HOP-62 NSCLC 103% | NCI-H460 lung 116% | HOP-92 NSCLC 86.3% | NCI-H522 lung 91.4% | A549/ATCC NSCLC 98.4% | 786-0 renal 94.2% | COLO 205 colon 123% | DU-145 prostate 107% | MALME-3M melanoma 109% | MDA-MB-231 breast 104% | SF-268 CNS 104% | SF-295 CNS 107% | SF-539 CNS 96.8% | UACC-257 melanoma 97.7% | M14 melanoma 95.7%

COC1OC(C(O)C(O)CO)C(O)C(O)C1O (configuration not stated)
inactive: NCI-H23 lung 106% | NCI-H226 lung 93.4% | NCI-H322M lung 98.1% | HOP-62 NSCLC 88.5% | NCI-H460 lung 106% | HOP-92 NSCLC 101% | NCI-H522 lung 111% | A549/ATCC NSCLC 97.3% | COLO 205 colon 111% | DU-145 prostate 118% | K-562 leukemia 104% | MALME-3M melanoma 101% | RXF 393 renal 98% | SF-268 CNS 103% | SF-295 CNS 100% | SF-539 CNS 97.5% | UACC-257 melanoma 95.6% | M14 melanoma 97.4%

S=c1nc(-c2ccccn2)c(-c2ccccn2)n[nH]1
inactive: NCI-H23 lung 100% | NCI-H226 lung 101% | NCI-H322M lung 103% | HOP-62 NSCLC 110% | NCI-H460 lung 112% | NCI-H522 lung 82.7% | A549/ATCC NSCLC 105% | 786-0 renal 98.4% | COLO 205 colon 115% | DU-145 prostate 103% | K-562 leukemia 105% | MALME-3M melanoma 89.6% | MDA-MB-231 breast 118% | RXF 393 renal 118% | SF-268 CNS 102% | SF-539 CNS 111% | UACC-257 melanoma 107% | M14 melanoma 98.3%

C=CCC(O)C=C (configuration not stated)
inactive: NCI-H23 lung 101% | NCI-H226 lung 103% | NCI-H322M lung 91.7% | HOP-62 NSCLC 109% | NCI-H460 lung 107% | NCI-H522 lung 108% | A549/ATCC NSCLC 99.4% | 786-0 renal 97.5% | COLO 205 colon 106% | DU-145 prostate 111% | K-562 leukemia 91.4% | MALME-3M melanoma 80.7% | MDA-MB-231 breast 108% | RXF 393 renal 107% | SF-268 CNS 111% | SF-295 CNS 99.6% | SF-539 CNS 104% | UACC-257 melanoma 93.5% | M14 melanoma 104%

CCOC(=O)C(C#N)=C1CCN(C)CC1
inactive: NCI-H23 lung 94.3% | NCI-H226 lung 111% | NCI-H322M lung 107% | HOP-62 NSCLC 104% | NCI-H460 lung 111% | NCI-H522 lung 105% | A549/ATCC NSCLC 101% | 786-0 renal 110% | COLO 205 colon 108% | DU-145 prostate 123% | K-562 leukemia 116% | MALME-3M melanoma 124% | MDA-MB-231 breast 119% | RXF 393 renal 115% | SF-268 CNS 102% | SF-295 CNS 103% | SF-539 CNS 105% | UACC-257 melanoma 93.9% | M14 melanoma 105%

Cc1cc(NC(=O)c2ccccc2)c(Cl)cc1N
inactive: NCI-H23 lung 98.6% | NCI-H226 lung 97.1% | NCI-H322M lung 97.7% | HOP-62 NSCLC 96.7% | NCI-H460 lung 99.9% | NCI-H522 lung 79.5% | A549/ATCC NSCLC 99.4% | 786-0 renal 92.1% | COLO 205 colon 129% | DU-145 prostate 126% | K-562 leukemia 98.8% | MALME-3M melanoma 103% | MDA-MB-231 breast 96% | RXF 393 renal 124% | SF-268 CNS 114% | SF-295 CNS 94% | SF-539 CNS 95.5% | UACC-257 melanoma 100% | M14 melanoma 95.8%

CC1(c2ccccc2)CO1 (configuration not stated)
inactive: NCI-H23 lung 108% | NCI-H226 lung 109% | NCI-H322M lung 125% | HOP-62 NSCLC 97.2% | NCI-H460 lung 115% | NCI-H522 lung 99.2% | A549/ATCC NSCLC 103% | 786-0 renal 102% | COLO 205 colon 114% | DU-145 prostate 111% | K-562 leukemia 106% | MALME-3M melanoma 118% | MDA-MB-231 breast 108% | RXF 393 renal 120% | SF-268 CNS 107% | SF-295 CNS 110% | SF-539 CNS 102% | UACC-257 melanoma 102% | M14 melanoma 108%

Oc1ccc(CCC2CCNc3ccccc32)cc1 (configuration not stated)
inactive: NCI-H23 lung 65.3% | NCI-H226 lung 62.8% | NCI-H322M lung 91.1% | HOP-62 NSCLC 75.8% | NCI-H460 lung 83.8% | NCI-H522 lung 68.8% | A549/ATCC NSCLC 52.1% | 786-0 renal 82.2% | COLO 205 colon 93.4% | DU-145 prostate 93.4% | K-562 leukemia 69.7% | MALME-3M melanoma 98.8% | MDA-MB-231 breast 86.2% | RXF 393 renal 81.5% | SF-268 CNS 83.1% | SF-295 CNS 75.2% | SF-539 CNS 75.7% | M14 melanoma 89.4%
